A selection: hits, their analogues and other compounds. The true share with any hit is near 2.3%.
m-calpain inh = blocks pig calpain II enzyme activity; purified calpain II, fluorogenic peptide substrate, 30 min; inhibition, % at 16 µM; 0.37% of 220,000 active; AID 1236;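 active = inhibition above about 50%, limit read from the data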
Cardio protect = modulators protecting cardiomyocytes from myocardial damage; H9c2 cardiomyocytes, H2O2 injury protection, ATPLite, 2 h; protection from H2O2 cell death, % at 20 µM; 0.63% of 360,000 active; AID 588492;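 active = compounds giving at least 50% protection of heart cells from peroxide-induced death in the single-dose screen, raw or plate-pattern-corrected value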
TAG inh = triacylglycerol accumulation inhibition; 0.66% of 230,000 active; inhibition, % at 12.5 µM; H9c2 cells, Nile Red lipid (TAG) fluorescence; cells loaded with 200 µM oleic acid;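 active = pattern-corrected inhibition of lipid staining of at least 50% with the nuclear-stain viability signal not falling by more than 50%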
aDG glyco up = alpha-DG glycosylation activation. Pro5-aDG cells, alpha-DG glycosylation AlphaScreen (IIH6); 0% Pro5, 100% B10-LARGE cell signal. activation, % at 10 µM. 0.22% of 360,000 active. AID 624168;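 active = activation of at least 8% versus controls, or a plate z-score of at least 8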;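 note: Pro5 are CHO cells carrying HIG-tagged alpha-DG that lacks glycosylation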
FAS-TE inh = blocks the thioesterase domain of human fatty acid synthase; AID 602261; P49327; 0.67% of 360,000 active; recombinant FAS-TE, OMFH fluorogenic substrate, fluorescence endpoint; inhibition, % at 15 µM;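 active = compounds whose normalised, plate-corrected inhibition of enzyme fluorescence in the single-dose primary screen is 50% or more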
Target sequence (P49327 whole entry, looked up, the tested form may be a part): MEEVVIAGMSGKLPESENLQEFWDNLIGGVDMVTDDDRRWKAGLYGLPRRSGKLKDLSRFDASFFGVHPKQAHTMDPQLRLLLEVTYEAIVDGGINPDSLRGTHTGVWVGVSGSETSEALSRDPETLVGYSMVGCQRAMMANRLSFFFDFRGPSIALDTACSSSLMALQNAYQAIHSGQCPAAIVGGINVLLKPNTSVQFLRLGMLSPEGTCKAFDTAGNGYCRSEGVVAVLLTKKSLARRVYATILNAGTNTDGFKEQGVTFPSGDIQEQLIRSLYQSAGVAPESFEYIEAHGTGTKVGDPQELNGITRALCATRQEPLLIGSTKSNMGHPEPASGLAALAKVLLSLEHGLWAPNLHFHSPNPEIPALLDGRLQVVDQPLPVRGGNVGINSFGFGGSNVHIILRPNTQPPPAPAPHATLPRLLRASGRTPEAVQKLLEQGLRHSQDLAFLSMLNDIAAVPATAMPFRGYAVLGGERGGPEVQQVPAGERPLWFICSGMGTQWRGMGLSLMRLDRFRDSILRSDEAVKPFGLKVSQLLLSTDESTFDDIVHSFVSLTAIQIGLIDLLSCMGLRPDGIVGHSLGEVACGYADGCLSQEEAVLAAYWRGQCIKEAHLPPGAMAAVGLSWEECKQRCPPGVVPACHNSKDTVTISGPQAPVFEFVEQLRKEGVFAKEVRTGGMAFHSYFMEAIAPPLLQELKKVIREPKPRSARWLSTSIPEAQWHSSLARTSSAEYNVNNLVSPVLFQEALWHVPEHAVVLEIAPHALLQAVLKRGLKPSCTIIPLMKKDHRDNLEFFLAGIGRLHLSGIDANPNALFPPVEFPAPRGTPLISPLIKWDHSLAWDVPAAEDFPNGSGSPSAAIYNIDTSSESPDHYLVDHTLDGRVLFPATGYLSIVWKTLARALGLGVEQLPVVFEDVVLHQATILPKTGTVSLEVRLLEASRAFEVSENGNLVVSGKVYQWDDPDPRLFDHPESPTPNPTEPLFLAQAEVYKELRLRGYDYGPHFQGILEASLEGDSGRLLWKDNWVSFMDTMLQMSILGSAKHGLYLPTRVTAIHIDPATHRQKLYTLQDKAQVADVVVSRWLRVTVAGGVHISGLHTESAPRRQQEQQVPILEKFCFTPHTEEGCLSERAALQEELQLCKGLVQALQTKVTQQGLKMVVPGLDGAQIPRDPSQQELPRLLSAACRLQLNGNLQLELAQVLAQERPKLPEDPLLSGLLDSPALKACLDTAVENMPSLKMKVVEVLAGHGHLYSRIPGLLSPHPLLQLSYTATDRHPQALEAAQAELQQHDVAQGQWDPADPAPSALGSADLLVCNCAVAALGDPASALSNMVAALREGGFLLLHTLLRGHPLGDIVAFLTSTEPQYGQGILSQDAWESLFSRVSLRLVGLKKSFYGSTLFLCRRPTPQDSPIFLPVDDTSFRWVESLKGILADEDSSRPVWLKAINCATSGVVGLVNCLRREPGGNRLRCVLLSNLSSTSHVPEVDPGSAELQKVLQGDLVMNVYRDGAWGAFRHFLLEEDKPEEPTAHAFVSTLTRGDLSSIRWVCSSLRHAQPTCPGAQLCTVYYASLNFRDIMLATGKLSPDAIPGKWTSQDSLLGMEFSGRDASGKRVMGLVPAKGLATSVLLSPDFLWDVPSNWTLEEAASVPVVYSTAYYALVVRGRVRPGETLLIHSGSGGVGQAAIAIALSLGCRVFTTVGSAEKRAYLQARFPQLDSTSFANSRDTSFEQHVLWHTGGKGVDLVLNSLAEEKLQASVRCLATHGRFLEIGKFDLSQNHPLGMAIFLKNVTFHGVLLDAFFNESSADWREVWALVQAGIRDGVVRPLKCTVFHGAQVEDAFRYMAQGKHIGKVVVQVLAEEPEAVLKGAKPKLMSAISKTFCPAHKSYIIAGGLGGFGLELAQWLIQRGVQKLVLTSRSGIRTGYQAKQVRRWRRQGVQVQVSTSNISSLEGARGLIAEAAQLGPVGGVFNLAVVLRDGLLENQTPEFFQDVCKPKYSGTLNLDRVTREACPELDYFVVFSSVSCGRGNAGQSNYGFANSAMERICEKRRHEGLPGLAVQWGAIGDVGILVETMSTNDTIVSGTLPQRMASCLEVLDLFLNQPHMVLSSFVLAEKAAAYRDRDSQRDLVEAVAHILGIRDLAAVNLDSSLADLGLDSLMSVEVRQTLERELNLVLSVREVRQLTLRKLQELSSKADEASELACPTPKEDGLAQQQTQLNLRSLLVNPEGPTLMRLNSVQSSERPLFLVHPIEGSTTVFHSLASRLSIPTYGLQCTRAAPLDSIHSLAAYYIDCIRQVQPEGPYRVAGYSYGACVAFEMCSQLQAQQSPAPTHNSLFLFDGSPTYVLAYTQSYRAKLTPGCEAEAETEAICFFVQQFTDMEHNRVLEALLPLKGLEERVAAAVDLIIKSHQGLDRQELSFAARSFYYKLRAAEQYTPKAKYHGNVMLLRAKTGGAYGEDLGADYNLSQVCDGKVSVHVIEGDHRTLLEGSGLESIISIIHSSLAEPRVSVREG
MIN6 prolif-1 = inducers of beta-cell replication in MIN6 cells; 0.29% of 330,000 active; AID 2380; MIN6 cells proliferation, ATPlite luminescence, 48 h; cells starved in 0.2% serum; 100% = growth in 10% serum; proliferation, % at 10 µM;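 active = compounds whose signal lies at least 3.5 SD above the mean of all wells on their plate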
MIN6 prolif-2 = MIN6 beta-cell replication induction, confirmed. MIN6 beta-cell proliferation, ATPlite luminescence, 48 h; cells kept in 0.2% serum; scaled between 0.2% and 10% serum. proliferation increase, % at 50 µM. shares compounds with MIN6 prolif-1. 920 tested, under 10 active;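 active = proliferation increase above 40% at any of the four tested concentrations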
Numbers stand for hits; n = inactive; x = not tested or not shown.

SMILES | m-calpain inh | Cardio protect | TAG inh | aDG glyco up | FAS-TE inh | MIN6 prolif-1 | MIN6 prolif-2
COc1ccc(F)cc1S(=O)(=O)N1CCN(C(=O)c2ccco2)CC1 | x | n | x | n | n | n | x
CC(=O)N1N=C(c2ccc(Cl)cc2)OC12CCCC2 | n | n | n | n | n | 7.3 | n
O=C(Cn1cc2c(n1)CCCCC2)NCc1ccccn1 | n | n | n | n | n | 12 | n
CCc1c(C)c(C#N)c2nc3ccccc3n2c1N(C)C | n | n | n | n | n | 6.0 | n
CCOC(=O)/C(C(=O)Nc1ccccc1Br)=C1/NC(C)(C)Cc2ccccc21 | n | n | x | n | n | 0.0 | n
COc1cccc(C(=O)/C=C2\NCCc3cc(OC)c(OC)cc32)c1 | x | n | x | n | n | 15.6 | n
COc1cc2[nH]c(=O)n(CCCCCC(=O)NC3CCCC3)c(=O)c2cc1OC | x | n | x | n | n | 5.7 | n
COc1ccccc1OCCNC(=O)C1CC(=O)N(Cc2ccc(C)cc2)C1 (centres undefined) | x | n | n | n | n | n | x
CCOC(=O)N1CCN(S(=O)(=O)c2ccc(C(=O)NNc3nc4c(C)cc(C)cc4s3)cc2)CC1 | n | n | n | n | n | n | x
CCOC(=O)c1c[nH]c(=S)n(-c2ccccc2)c1=O | x | n | n | n | n | n | x
O=C1CSC(c2ccc(Cl)cc2)N1Nc1nc(N2CCOCC2)nc(N2CCOCC2)n1 (centres undefined) | n | n | n | n | n | 9.7 | n
COc1ccc(C(C(=O)NC(C)(C)C)N(CCC(C)C)C(=O)CCC(=O)Nc2cc(C)on2)cc1 (centres undefined) | x | n | x | n | n | n | x
COCCCNC(=S)NCCCNc1nc2cc3c(cc2cc1C#N)OCO3 | n | n | x | n | n | 5.8 | n
C[C@@H]1Cn2cnc(C(=O)Nc3cccc(Cl)c3)c2C(=O)N1 | x | n | n | n | n | x | x
Cc1ccc(CCNC(=O)C2CCC(=O)N(Cc3cccc(F)c3)C2)cc1 (centres undefined) | x | n | n | n | n | n | x
CC(C)n1c(SCc2ccc(Cl)cc2)nc2c1c(=O)[nH]c(=O)n2C | n | n | n | n | n | 5.6 | n
CCn1c(SCC(=O)N/N=C/c2ccc(OC)c(OC)c2)nc2ccccc21 | n | n | x | n | n | 7.8 | n
COc1cccc(Cn2c(=O)c3[nH]cnc3n(-c3ccccc3C)c2=O)c1 | n | n | n | n | n | 14 | n
Cc1c(C(C)C)c(=O)n(-c2ccc(S(=O)(=O)NC3CCCCC3)cc2)n1C | n | n | x | n | n | n | x
CCOc1ccccc1N1CCN(C(=O)c2ccc(OCC(=O)N3CCOCC3)c(OC)c2)CC1 | x | n | n | n | n | 14.3 | n
C[C@@H](O)C1NC(=O)[C@H](CCCCN)NC(=O)c2cc([N+](=O)[O-])cc(F)c2NCCCC[C@@H](C(N)=O)NC1=O (some centres undefined) | n | n | n | n | n | 9.7 | n
CN(Cc1nccn1C)C(=O)C1CCC(=O)N(Cc2cccc(C(F)(F)F)c2)C1 (centres undefined) | x | n | x | n | n | n | x
CC(C)CC(c1nnnn1C(C)C)N1CCN(c2ccccc2)CC1 (centres undefined) | n | n | x | n | n | 7.3 | n
CCNC(=O)C1(C)CCCN(C(=O)c2cc(-c3ccccc3)cs2)C1 (centres undefined) | x | n | n | n | n | x | x
COc1ccccc1C(C)NCC(=O)Nc1ccccc1C(F)(F)F (centres undefined) | n | n | n | n | n | 5.3 | n
SMILES | m-calpain inh | Cardio protect | TAG inh | aDG glyco up | FAS-TE inh | MIN6 prolif-1 | MIN6 prolif-2
CC(C)c1cc(=O)[nH]c(N2CCN(Cc3ccc4c(c3)OCO4)CC2)n1 | x | n | x | n | n | 8.7 | n
O=C(NCc1ccc2c(c1)OCO2)c1ccc2snnc2c1 | n | n | n | n | n | 8.2 | n
COc1ccccc1C(=O)Nc1ccc(OCC(=O)N2C(C)CCCC2C)cc1 (centres undefined) | x | n | n | n | n | n | x
COc1ccc(CCN(Cc2ccccn2)C(=S)Nc2cccc(C)c2)cc1OC | n | n | n | n | n | 8.7 | n
S=C(NCCc1ccccc1)N1CCC2CC1c1c(Cl)cccc12 (centres undefined) | x | n | n | n | n | x | x
O=C(Nc1ccccc1Cl)N1CCN(c2ccc3nnc(-c4ccccc4)n3n2)CC1 | n | n | n | n | n | n | x
O=C(COC(=O)c1ccccc1O)NCCc1c[nH]c2ccccc12 | x | n | n | n | n | n | x
Cc1ccc(OCC(=O)NNC(=O)CSC(=S)N2CCCC2)cc1 | x | n | n | n | n | n | x
N/N=C/C(=N\Nc1ccc(Cl)cc1)C(=O)c1ccncc1 | n | n | n | n | n | 9.8 | n
CC(C)c1ccc(NNC(=O)C2CCC2)cc1 | n | n | n | n | n | n | x
CC(=O)N1N=C(c2cccc(Br)c2)OC12CCCC2 | n | n | n | n | n | n | x
CCCCN(CC(=O)NC1CC1)S(=O)(=O)c1ccc(OCC)cc1 | x | n | n | n | n | n | x
COc1ccc(C2=Nn3c(nnc3-c3ccccn3)SC2)cc1OC | n | n | x | n | n | n | x
CCC(=O)N1N=C(c2cccs2)CC1c1ccc(C)cc1 (centres undefined) | x | n | x | n | n | 7.8 | n
CCCCC[C@@H](C)N1C[C@H](COCc2ccccc2)Oc2cc(N3CC[C@@H](O)C3)ccc2S1(=O)=O | x | x | x | n | n | x | x
COc1cc2c(cc1OC)/C(=C/C(=O)c1ccc([N+](=O)[O-])c(C)c1)NCC2 | x | n | x | n | n | 11.5 | n
CCCOc1c(Cl)cc(C(=O)NC)cc1OC | n | n | n | n | n | 9.7 | n
Cc1ccc(C(=O)NCC(=O)NCC(c2cccs2)N2CCOCC2)cc1C (centres undefined) | x | n | n | n | n | n | x
Cc1ccc(S(=O)(=O)N2CCN(C(=O)c3nn(C(C)C)c(=O)c4ccccc34)CC2)cc1C | n | n | n | n | n | 5.4 | n
O=C(/C=C/[C@H]1O[C@@H](n2cnc3c(NC(=O)c4ccccc4)ncnc32)[C@H](O)[C@@H]1O)NC1CCCCC1 | x | n | x | n | n | x | x
CC1CC(C)CN(C(=O)c2cc(S(=O)(=O)N3CCCCC3)ccc2Cl)C1 (centres undefined) | x | n | n | n | n | 14.0 | n
CCN(CC)c1cnn(C/C(=N\OC)c2ccc(Cl)cc2)c(=O)c1Br | n | n | n | n | n | 7.5 | n
Cc1ccc(Cl)c2c1NC(=O)C2=O | x | n | n | n | n | n | x
Cc1cc(-c2cc(NC=O)c3ncc(-c4cccc(C(=O)NCCN(C)C)c4)n3c2)cc(C)c1O | x | n | n | n | n | x | x
CCOC(=O)C1=C(CC)OC(N)=C(C#N)C1c1ccc(OC)c(C)c1OC (centres undefined) | n | n | x | n | n | n | x
C=CC[C@H](CC(=O)N(CCO)Cc1ccccc1)C(=O)N[C@H](COC(=O)[C@@H](CC=C)CC(=O)OC(C)(C)C)Cc1ccccc1 | x | n | n | n | n | n | x
O=C(Nc1cc([N+](=O)[O-])ccc1N1CCOCC1)c1cccs1 | x | n | n | n | n | n | x
O=C(O)CNC(=S)N(Cc1ccc(F)cc1)C1CCCCC1 | n | n | n | n | n | 8.2 | n
